# Measured values published in PMC7862700, “An all-to-all approach to the identification of sequence-specific readers for epigenetic DNA modifications on cytosine”.
# What was measured:
# Experiment in all cases: DAPPL (digital affinity profiling via proximity ligation, sequencing); 10 mM Tris-HCl pH 7.5, 50 mM NaCl, 1 mM DTT, 4% glycerol, room temperature, 30 min; GST-TFs on glutathione beads, 16-mer random dsDNA library, 0.1% formaldehyde crosslink after washing; high values mean tight binding
# Details in all cases: protein: recombinant; tags: N-terminal GST; dsDNA, one strand shown
# FLI1 = target: T1, FLI1 (Homo sapiens, UniProt Q01543 1-452)
# T1 sequence: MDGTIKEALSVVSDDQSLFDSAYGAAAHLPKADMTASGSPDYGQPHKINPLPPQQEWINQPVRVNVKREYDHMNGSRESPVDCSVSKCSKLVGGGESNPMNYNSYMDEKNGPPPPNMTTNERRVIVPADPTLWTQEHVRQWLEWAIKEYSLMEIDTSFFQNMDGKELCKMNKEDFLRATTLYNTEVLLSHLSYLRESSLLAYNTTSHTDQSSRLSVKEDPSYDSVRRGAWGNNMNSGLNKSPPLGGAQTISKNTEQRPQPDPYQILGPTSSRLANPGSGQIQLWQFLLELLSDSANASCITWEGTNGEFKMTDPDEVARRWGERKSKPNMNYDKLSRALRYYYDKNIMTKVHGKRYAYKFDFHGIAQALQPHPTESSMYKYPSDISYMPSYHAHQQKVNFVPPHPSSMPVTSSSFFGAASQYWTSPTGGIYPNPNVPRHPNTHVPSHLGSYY
# Procedure, shortened: (§1)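 Pools were built from human transcription factors expressed in yeast as GST fusions, captured on glutathione beads and DNA-barcoded, along with a tag-only sample. Incubation with 200 nmole of a 16-mer random double-stranded DNA library lasted 30 min at room temperature in Tris/NaCl/DTT/glycerol buffer, and was followed by washing, 0.1% formaldehyde crosslinking, proximity ligation, PCR amplification and Illumina NextSeq500 sequencing. Binding signal is the quotient of each hexamer's read frequency for a factor and its frequency for the tag-only sample.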
# ELK1 = target: T2, ELK1 (Homo sapiens, UniProt P19419 1-428)
# T2 sequence: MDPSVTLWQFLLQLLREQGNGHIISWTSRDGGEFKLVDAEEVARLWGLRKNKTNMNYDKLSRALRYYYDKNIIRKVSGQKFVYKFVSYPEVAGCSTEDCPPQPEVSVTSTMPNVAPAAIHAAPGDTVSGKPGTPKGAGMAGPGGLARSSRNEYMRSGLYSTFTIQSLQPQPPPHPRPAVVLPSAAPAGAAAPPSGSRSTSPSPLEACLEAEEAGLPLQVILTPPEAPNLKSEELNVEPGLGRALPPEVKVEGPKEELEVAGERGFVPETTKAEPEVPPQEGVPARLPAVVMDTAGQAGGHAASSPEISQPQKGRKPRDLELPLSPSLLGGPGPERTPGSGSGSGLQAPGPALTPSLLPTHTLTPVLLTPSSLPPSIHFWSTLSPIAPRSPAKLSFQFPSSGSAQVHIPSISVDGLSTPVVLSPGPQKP
# Procedure, shortened: as §1
# GABPA = target: T3, GABPA (Homo sapiens, UniProt Q06546 1-454)
# T3 sequence: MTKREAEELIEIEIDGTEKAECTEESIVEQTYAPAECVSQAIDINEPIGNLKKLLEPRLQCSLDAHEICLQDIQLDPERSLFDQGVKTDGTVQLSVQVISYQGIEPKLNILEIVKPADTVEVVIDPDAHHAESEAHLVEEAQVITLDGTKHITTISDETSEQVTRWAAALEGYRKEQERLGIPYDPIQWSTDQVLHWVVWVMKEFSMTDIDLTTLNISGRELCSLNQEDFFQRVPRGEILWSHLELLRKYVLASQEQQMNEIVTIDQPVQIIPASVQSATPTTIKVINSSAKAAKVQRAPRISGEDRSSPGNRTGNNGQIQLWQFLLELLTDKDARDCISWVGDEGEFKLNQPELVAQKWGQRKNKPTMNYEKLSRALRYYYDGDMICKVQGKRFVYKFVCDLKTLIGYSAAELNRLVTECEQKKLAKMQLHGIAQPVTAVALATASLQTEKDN
# Procedure, shortened: as §1
# ERG = target: T4, ERG (Homo sapiens, UniProt P11308 1-479)
# T4 sequence: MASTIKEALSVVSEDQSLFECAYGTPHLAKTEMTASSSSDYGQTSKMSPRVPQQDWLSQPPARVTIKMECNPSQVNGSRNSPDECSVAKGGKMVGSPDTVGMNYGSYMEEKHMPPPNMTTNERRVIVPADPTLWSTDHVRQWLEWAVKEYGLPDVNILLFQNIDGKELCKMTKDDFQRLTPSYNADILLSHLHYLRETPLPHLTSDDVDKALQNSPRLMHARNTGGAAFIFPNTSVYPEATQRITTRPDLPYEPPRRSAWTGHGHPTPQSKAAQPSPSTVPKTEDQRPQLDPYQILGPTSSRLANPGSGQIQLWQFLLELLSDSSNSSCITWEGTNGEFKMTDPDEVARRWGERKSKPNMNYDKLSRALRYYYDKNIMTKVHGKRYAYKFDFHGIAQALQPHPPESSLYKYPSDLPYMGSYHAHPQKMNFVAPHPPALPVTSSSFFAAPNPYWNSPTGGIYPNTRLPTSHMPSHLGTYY
# Procedure, shortened: as §1
# ELF1 = ELF1 (Homo sapiens, UniProt P32519 1-619)
# Procedure, shortened: as §1
# EHF = target: T5, EHF (Homo sapiens, UniProt Q9NZC4 1-300)
# T5 sequence: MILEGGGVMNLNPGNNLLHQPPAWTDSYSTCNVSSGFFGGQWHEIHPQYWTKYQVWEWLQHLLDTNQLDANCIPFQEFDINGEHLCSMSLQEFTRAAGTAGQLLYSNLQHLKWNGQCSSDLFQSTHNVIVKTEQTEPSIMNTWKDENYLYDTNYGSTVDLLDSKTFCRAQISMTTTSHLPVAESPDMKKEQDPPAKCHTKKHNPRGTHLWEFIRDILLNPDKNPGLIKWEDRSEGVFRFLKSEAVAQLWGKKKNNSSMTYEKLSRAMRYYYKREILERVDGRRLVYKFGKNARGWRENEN
# Procedure, shortened: as §1
# SPI1 = SPI1 (Homo sapiens, UniProt P17947 1-270)
# Procedure, shortened: as §1
# FEV = target: T6, FEV (Homo sapiens, UniProt Q99581 1-238)
# T6 sequence: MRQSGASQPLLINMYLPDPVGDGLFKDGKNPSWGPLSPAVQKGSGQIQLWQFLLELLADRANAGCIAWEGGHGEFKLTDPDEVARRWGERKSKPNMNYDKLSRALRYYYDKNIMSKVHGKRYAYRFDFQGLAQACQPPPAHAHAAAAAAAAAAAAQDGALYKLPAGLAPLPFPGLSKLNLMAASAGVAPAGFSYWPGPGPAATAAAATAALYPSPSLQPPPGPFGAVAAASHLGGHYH
# Procedure, shortened: as §1
# ETV5 = ETV5 (Homo sapiens, UniProt P41161 1-510)
# Procedure, shortened: as §1
# ELF4 = ELF4 (Homo sapiens, UniProt Q99607 1-663)
# Procedure, shortened: as §1
# ETV2 = target: T7, ETV2 (Homo sapiens, UniProt O00321 1-342)
# T7 sequence: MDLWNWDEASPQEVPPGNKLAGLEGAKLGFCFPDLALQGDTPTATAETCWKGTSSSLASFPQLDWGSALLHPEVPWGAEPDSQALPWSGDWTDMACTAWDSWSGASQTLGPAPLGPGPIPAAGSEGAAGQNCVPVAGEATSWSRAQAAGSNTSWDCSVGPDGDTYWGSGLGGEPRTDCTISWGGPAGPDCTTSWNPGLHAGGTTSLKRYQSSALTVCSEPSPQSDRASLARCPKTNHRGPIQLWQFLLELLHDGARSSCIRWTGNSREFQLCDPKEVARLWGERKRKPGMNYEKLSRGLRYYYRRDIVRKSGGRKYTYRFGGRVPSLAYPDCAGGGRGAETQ
# Procedure, shortened: as §1
# ELF3 = target: T8, ELF3 (Homo sapiens, UniProt P78545 1-371)
# T8 sequence: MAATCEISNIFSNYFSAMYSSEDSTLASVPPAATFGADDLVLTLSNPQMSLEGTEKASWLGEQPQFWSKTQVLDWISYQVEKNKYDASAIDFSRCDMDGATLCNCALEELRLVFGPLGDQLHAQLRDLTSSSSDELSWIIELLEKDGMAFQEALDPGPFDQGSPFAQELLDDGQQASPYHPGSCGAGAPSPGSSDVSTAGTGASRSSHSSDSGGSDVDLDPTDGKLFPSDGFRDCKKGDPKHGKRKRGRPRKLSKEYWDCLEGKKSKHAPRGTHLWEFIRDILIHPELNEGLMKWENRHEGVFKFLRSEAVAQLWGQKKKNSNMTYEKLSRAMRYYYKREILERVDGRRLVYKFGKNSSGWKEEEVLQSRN
# Procedure, shortened: as §1
# ETV1 = ETV1 (Homo sapiens, UniProt P50549 1-477)
# Procedure, shortened: as §1
# ERF = target: T9, ERF (Homo sapiens, UniProt P50548 1-548)
# T9 sequence: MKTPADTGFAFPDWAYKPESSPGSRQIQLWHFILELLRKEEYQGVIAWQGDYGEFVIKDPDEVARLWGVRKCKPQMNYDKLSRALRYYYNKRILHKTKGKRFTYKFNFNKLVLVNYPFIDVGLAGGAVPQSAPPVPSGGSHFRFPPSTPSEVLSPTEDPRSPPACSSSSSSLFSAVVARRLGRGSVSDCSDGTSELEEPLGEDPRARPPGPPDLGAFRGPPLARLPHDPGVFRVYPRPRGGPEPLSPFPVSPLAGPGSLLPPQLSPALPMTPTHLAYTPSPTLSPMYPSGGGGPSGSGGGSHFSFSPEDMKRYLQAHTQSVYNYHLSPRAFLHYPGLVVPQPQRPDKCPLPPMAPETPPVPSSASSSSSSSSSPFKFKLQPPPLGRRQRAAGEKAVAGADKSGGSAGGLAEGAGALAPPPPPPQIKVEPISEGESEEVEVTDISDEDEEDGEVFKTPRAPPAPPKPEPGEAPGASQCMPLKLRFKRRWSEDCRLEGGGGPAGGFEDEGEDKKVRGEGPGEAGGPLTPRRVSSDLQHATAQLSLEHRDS
# Procedure, shortened: as §1
# ETV3L = target: T10, ETV3L (Homo sapiens, UniProt Q6ZN32 1-361)
# T10 sequence: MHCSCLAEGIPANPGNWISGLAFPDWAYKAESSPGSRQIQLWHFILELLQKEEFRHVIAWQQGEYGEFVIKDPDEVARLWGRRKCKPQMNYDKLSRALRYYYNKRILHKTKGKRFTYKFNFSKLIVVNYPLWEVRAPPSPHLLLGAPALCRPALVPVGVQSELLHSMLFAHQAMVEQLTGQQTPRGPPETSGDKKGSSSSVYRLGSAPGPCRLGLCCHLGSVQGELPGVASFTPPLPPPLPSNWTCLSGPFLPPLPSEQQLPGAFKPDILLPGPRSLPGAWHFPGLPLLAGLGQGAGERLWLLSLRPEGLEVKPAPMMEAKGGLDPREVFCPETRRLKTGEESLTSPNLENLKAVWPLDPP
# Procedure, shortened: as §1
# ETS2 = target: T11, ETS2 (Homo sapiens, UniProt P15036 1-469)
# T11 sequence: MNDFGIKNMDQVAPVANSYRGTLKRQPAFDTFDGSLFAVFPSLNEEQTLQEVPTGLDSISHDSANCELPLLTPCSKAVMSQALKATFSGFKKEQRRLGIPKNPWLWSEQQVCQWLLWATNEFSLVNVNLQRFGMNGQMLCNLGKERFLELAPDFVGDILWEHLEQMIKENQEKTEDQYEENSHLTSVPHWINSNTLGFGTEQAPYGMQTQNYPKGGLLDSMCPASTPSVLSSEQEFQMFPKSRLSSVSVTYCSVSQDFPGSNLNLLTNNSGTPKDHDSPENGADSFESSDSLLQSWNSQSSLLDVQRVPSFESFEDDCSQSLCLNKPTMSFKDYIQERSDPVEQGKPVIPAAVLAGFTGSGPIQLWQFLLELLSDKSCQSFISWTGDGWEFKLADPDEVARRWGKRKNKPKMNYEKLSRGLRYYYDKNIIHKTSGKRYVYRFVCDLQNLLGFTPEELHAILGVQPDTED
# Procedure, shortened: as §1
# ETV7 = target: T12, ETV7 (Homo sapiens, UniProt Q9Y603 1-341)
# T12 sequence: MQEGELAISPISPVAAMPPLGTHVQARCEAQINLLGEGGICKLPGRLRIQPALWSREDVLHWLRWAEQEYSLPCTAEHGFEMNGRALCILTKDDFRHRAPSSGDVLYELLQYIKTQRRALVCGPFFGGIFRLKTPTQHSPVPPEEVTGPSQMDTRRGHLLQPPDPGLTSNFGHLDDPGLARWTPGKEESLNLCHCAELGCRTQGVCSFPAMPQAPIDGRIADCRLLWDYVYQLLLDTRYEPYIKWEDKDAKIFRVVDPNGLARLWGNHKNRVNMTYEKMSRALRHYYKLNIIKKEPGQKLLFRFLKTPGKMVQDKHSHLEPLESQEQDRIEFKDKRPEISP
# Procedure, shortened: as §1
# ETV3 = target: T13, ETV3 (Homo sapiens, UniProt P41162-2 1-143)
# T13 sequence: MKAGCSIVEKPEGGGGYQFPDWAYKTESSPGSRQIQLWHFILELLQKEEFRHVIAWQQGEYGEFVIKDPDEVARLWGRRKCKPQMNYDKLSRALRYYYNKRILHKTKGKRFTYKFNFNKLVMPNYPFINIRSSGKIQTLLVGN
# Procedure, shortened: as §1
# ETV6 = ETV6 (Homo sapiens, UniProt P41212 1-452)
# Procedure, shortened: as §1
# Chain of ETV6 (P41212 whole entry): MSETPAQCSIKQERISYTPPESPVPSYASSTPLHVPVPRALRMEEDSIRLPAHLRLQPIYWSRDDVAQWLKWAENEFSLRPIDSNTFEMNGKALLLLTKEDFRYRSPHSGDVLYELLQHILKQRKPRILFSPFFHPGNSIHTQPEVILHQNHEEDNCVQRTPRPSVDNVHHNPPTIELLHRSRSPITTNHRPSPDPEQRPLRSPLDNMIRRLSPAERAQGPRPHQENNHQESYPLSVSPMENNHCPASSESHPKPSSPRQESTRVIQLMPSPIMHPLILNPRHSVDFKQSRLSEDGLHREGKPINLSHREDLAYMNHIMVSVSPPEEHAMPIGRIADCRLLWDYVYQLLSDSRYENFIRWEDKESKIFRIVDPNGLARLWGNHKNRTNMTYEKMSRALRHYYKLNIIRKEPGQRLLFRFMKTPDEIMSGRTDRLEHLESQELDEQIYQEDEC
# Chain of ETV5 (P41161 whole entry): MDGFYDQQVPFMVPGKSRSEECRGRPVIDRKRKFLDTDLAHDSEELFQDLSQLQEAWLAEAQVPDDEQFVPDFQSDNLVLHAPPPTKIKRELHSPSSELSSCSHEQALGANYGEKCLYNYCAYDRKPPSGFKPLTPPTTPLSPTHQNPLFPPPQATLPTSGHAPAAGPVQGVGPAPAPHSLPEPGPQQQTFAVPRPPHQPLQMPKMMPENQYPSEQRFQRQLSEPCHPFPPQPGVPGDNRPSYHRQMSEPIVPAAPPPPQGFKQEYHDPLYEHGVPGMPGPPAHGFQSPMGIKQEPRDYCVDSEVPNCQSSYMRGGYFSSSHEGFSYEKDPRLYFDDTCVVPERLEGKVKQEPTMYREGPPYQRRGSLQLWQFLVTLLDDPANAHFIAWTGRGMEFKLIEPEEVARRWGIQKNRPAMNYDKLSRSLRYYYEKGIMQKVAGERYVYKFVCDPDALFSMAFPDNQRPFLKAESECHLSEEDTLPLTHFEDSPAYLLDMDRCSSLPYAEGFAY
# Chain of ELF4 (Q99607 whole entry): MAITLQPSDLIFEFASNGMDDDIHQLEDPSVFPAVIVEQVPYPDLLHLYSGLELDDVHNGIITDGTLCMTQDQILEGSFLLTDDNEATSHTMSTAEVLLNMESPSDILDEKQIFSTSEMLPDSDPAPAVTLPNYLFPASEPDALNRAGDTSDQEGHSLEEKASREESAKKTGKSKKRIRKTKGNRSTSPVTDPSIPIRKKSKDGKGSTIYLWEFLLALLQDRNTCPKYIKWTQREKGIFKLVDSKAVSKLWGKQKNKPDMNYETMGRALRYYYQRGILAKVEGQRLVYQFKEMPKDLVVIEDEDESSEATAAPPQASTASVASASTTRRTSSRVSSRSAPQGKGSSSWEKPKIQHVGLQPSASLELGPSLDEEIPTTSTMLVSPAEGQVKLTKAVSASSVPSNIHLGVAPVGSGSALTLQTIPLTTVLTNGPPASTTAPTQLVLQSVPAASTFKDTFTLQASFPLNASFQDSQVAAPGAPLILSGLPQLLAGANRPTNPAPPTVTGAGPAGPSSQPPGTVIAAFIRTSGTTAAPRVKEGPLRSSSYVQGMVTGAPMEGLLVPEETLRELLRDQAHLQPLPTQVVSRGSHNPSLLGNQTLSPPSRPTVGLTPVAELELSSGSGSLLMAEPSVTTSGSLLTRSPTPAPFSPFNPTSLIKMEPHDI
# Chain of ETV1 (P50549 whole entry): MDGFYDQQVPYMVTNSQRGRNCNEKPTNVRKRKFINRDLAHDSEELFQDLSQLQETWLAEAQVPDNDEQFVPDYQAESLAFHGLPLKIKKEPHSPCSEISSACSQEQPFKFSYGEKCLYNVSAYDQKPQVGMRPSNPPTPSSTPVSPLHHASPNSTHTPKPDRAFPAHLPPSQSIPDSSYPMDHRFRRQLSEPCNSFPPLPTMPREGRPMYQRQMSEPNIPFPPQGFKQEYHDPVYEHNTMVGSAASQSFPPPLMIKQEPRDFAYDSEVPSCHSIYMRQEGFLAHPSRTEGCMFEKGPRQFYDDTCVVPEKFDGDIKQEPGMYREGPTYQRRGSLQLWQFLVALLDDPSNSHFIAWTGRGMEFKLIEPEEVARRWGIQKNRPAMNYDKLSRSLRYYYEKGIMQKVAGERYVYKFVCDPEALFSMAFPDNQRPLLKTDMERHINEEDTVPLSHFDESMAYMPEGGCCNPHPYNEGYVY
# Chain of ELF1 (P32519 whole entry): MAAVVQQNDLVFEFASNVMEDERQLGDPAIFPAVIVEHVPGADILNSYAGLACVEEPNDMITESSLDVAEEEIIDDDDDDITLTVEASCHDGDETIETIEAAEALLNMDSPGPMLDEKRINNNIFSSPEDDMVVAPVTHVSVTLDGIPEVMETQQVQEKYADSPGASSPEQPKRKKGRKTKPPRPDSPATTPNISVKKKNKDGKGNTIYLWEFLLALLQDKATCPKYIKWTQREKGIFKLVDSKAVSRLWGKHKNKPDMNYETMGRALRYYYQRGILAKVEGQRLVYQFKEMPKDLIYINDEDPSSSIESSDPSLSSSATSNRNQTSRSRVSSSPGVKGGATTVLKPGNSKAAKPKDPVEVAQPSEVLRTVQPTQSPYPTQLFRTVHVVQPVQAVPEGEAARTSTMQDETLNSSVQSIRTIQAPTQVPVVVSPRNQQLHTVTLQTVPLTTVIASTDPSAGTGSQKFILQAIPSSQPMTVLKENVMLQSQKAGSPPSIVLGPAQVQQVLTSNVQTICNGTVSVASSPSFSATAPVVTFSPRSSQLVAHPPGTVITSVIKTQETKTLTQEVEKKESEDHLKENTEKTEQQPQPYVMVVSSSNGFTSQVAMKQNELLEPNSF
sequence,measurement,setting,value
TCATGT,binding signal,FLI1,"1.14 fold enrichment (6-mer frequency, TF over GST control)"
same,binding signal,ELK1,"1.17 fold enrichment (6-mer frequency, TF over GST control)"
same,binding signal,GABPA,"1.11 fold enrichment (6-mer frequency, TF over GST control)"
same,binding signal,ERG,"1.1 fold enrichment (6-mer frequency, TF over GST control)"
same,binding signal,ELF1,"1.15 fold enrichment (6-mer frequency, TF over GST control)"
same,binding signal,EHF,"1.02 fold enrichment (6-mer frequency, TF over GST control)"
same,binding signal,SPI1,"1.15 fold enrichment (6-mer frequency, TF over GST control)"
same,binding signal,FEV,"1.05 fold enrichment (6-mer frequency, TF over GST control)"
same,binding signal,ETV5,"1.16 fold enrichment (6-mer frequency, TF over GST control)"
same,binding signal,ELF4,"1.1 fold enrichment (6-mer frequency, TF over GST control)"
same,binding signal,ETV2,"1.15 fold enrichment (6-mer frequency, TF over GST control)"
same,binding signal,ELF3,"1.04 fold enrichment (6-mer frequency, TF over GST control)"
same,binding signal,ETV1,"1.27 fold enrichment (6-mer frequency, TF over GST control)"
same,binding signal,ERF,"1.13 fold enrichment (6-mer frequency, TF over GST control)"
same,binding signal,ETV3L,"1.15 fold enrichment (6-mer frequency, TF over GST control)"
same,binding signal,ETS2,"1.11 fold enrichment (6-mer frequency, TF over GST control)"
same,binding signal,ETV7,"1.15 fold enrichment (6-mer frequency, TF over GST control)"
same,binding signal,ETV3,"1.14 fold enrichment (6-mer frequency, TF over GST control)"
same,binding signal,ETV6,"1.08 fold enrichment (6-mer frequency, TF over GST control)"
